# Test results as given in PubChem BioAssay (EPA / NIEHS).
# Records with an inconclusive call do not appear. Activity calls are given as the source filed them. The calls were made as follows, unless noted: active = hit-call score of the fitted dose curve at least 0.9, where 1 is the maximum; inactive = score below 0.9.
# Assays:
# [1] = target: Retinoic acid receptor RXR-alpha (Homo sapiens) (UniProt P19793); assay: ATG_RXRa_TRANS: Attagene TRANS-FACTORIAL HepG2 Assay for human Retinoid X Receptor alpha (RXRa) (AID 2283012; active = hit-call score of the fitted dose curve at least 0.9, where 1 is the maximum)
# How it was run: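 HepG2 cells transiently transfected with GAL4-UAS reporter units and chimeric RXRa-Gal4 protein, treated 24 h. Reporter mRNA measured by RT-PCR, fluorescent labelling, HpaI digestion and capillary electrophoresis. Induction fitted against DMSO.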
# [2] = target: human Thyroid Receptor alpha (THRa1), THRA (gene 7067) (UniProt P10827); assay: ATG_THRa1_TRANS: Attagene TRANS-FACTORIAL HepG2 Assay for human Thyroid Receptor alpha (THRa1) (AID 2283014; active = hit-call score of the fitted dose curve at least 0.9, where 1 is the maximum)
# How it was run: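 Transcripts from GAL4-UAS-driven reporters, measured after 24 h compound exposure by RT-PCR plus capillary electrophoresis of 6-FAM-labeled fragments, were fitted for gain of signal relative to DMSO. Cells: transiently transfected HepG2 expressing NR-Gal4 chimeras.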
# [3] = read-out: E-selectin (Homo sapiens) (UniProt P16581); assay: BSK_3C_Eselectin: BioMAP Diversity Plus: 3C Assay for Eselectin Biomarker Activity (AID 2283015); conditions: primary human endothelial cells (HUVEC); actives raise or lower the signal
# How it was run: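 E-selectin ELISA readout, fitted bidirectionally relative to DMSO, taken 24 h post-dosing in HUVEC cultures of the 3C system. Overt cytotoxicity tracked with sulforhodamine B staining of parallel wells.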
# [4] = read-out: Interleukin-1 alpha (IL1a), IL1A (gene 3552); assay: BSK_BE3C_IL1a: BioMAP Diversity Plus: BE3C Assay for Interleukin-1 alpha (IL1a) Biomarker Activity (AID 2283016); conditions: primary human bronchial epithelial cells; actives raise or lower the signal
# How it was run: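 Human primary bronchial epithelial cells, 24 h chemical exposure; IL-1a quantified by ELISA, fitted bidirectionally against DMSO. Cytotoxicity assessed in parallel by SRB total-protein staining at the time of measurement.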
# [5] = read-out: Monocyte Chemoattractant Protein-1 (MCP1), CCL2 (gene 6347); assay: BSK_3C_MCP1: BioMAP Diversity Plus: 3C Assay for Monocyte Chemoattractant Protein-1 (MCP1) Biomarker Activity (AID 2283017); conditions: primary human endothelial cells (HUVEC); actives raise or lower the signal
# How it was run: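 MCP-1 was measured by ELISA 24 h after dosing in primary HUVEC 3C cultures and fitted in both directions relative to DMSO; cytotoxicity was checked by SRB total-protein staining in parallel wells.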
# [6] = read-out: Monocyte Chemoattractant Protein-1 (MCP1), CCL2 (gene 6347); assay: BSK_4H_MCP1: BioMAP Diversity Plus: 4H Assay for Monocyte Chemoattractant Protein-1 (MCP1) Biomarker Activity (AID 2283018); conditions: primary human endothelial cells (HUVEC); actives raise or lower the signal
# How it was run: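 Human umbilical vein endothelial cells (4H system) exposed to chemicals for 24 h in 96-well format. MCP-1 measured by ELISA; bidirectional fitting against DMSO, with SRB total-protein staining in parallel cultures for cytotoxicity.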
# [7] = read-out: Human Leukocyte Antigen - DR isotype (HLADR), HLA-DRA (gene 3122); assay: BSK_3C_HLADR: BioMAP Diversity Plus: 3C Assay for Human Leukocyte Antigen - DR isotype (HLADR) Biomarker Activity (AID 2283019); conditions: primary human endothelial cells (HUVEC); actives raise or lower the signal;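 as to outcome: ELISA of cell-surface HLA-DR on HUVEC 24 h after dosing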
# How it was run: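 Bidirectional fitting against DMSO was applied to the HLA-DR ELISA signal from human umbilical vein endothelial cells, 24 h post-dose. Cytotoxicity came from parallel SRB total-protein staining; 3C proliferation was counted by SRB at 48 h.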
# [8] = read-out: Interleukin-8 (IL8), CXCL8 (gene 3576); assay: BSK_3C_IL8: BioMAP Diversity Plus: 3C Assay for Interleukin-8 (IL8) Biomarker Activity (AID 2283020); conditions: primary human endothelial cells (HUVEC); actives raise or lower the signal
# How it was run: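 Primary human umbilical vein endothelial cells were dosed for 24 h. IL-8 was quantified by ELISA and fitted bidirectionally against DMSO. Cytotoxicity was assessed in parallel cultures by SRB staining at 560 nm.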
# [9] = read-out: Monokine induced gamma interferon (MIG), CXCL9 (gene 4283); assay: BSK_3C_MIG: BioMAP Diversity Plus: 3C Assay for Monokine induced gamma interferon (MIG) Biomarker Activity (AID 2283021); conditions: primary human endothelial cells (HUVEC); actives raise or lower the signal;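 as to AC50: MIG protein level measured by immunoassay in the treated endothelial cultures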
# How it was run: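 HUVEC primary endothelial cultures dosed with chemical; MIG quantified by ELISA at 24 h. Data fitted bidirectionally against DMSO control, with parallel SRB total-protein staining for cytotoxicity.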
# [10] = target: human Vitamin D Receptor (VDR), VDR (gene 7421) (UniProt P11473); assay: ATG_VDR_TRANS: Attagene TRANS-FACTORIAL HepG2 Assay for human Vitamin D Receptor (VDR) (AID 2283022; active = hit-call score of the fitted dose curve at least 0.9, where 1 is the maximum)
# How it was run: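 Transactivation by an exogenous VDR-Gal4 chimera in transiently transfected HepG2 cells was measured as reporter transcript level 24 hours after chemical treatment. RT-PCR products were analysed by capillary electrophoresis and fitted in the positive direction relative to DMSO.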
# [11] = BSK_3C_SRB: Viability Assessment in the BioMAP Diversity Plus: 3C Assay (AID 2283023); conditions: primary human endothelial cells (HUVEC);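 also: fitted both ways against DMSO so a hit may be signal rise or drop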
# How it was run: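 Cytotoxicity readout in parallel HUVEC 3C cultures: after 24 h compound exposure, cells fixed with 10% TCA, stained with 0.1% SRB and read at 560 nm. Gain or loss relative to DMSO fitted.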
# [12] = read-out: Matrix Metallopeptidase 1 (MMP1), MMP1 (gene 4312); assay: BSK_BE3C_MMP1: BioMAP Diversity Plus: BE3C Assay for Matrix Metallopeptidase 1 (MMP1) Biomarker Activity (AID 2283024); conditions: primary human bronchial epithelial cells; actives raise or lower the signal
# How it was run: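 Human primary bronchial epithelial cells (BE3C system) dosed for 24 h; MMP-1 quantified by ELISA. Bidirectional fit against DMSO; cytotoxicity tracked in parallel cultures by SRB total-protein staining.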
# [13] = BSK_3C_Vis: BioMAP Diversity Plus: 3C Assay for Morphology Visualization (AID 2283025); conditions: primary human endothelial cells (HUVEC);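 also: fitted both ways so gain or loss versus DMSO counts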
# How it was run: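 Human umbilical vein endothelial cell morphology was inspected by light microscopy 24 h after chemical dosing; scored bidirectionally relative to DMSO.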
# [14] = read-out: Pselectin, SELP (gene 6403); assay: BSK_4H_Pselectin: BioMAP Diversity Plus: 4H Assay for Pselectin Biomarker Activity (AID 2283026); conditions: primary human endothelial cells (HUVEC); actives raise or lower the signal
# How it was run: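 Primary human umbilical vein endothelial cells were treated 24 h, and cell-surface P-selectin was then quantified by ELISA. Bidirectional fit versus DMSO; cytotoxicity checked in parallel cultures by SRB total-protein staining.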
# [15] = BSK_4H_SRB: Viability Assessment in the BioMAP Diversity Plus: 4H Assay (AID 2283027); conditions: primary human endothelial cells (HUVEC);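 also: cells exposed to compound for 24 h before staining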;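 as to AC50: curves fitted both ways versus DMSO so AC50 may be loss or gain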
# How it was run: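 Human umbilical vein endothelial cells were dosed with chemical and, after 24 h, fixed with 10% TCA, stained with 0.1% sulforhodamine B, and read at 560 nm to give total protein as a cytotoxicity measure. Bidirectional fitting relative to DMSO control.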
# [16] = read-out: Urokinase-type plasminogen activator receptor (uPAR), PLAUR (gene 5329); assay: BSK_4H_uPAR: BioMAP Diversity Plus: 4H Assay for Urokinase-type plasminogen activator receptor (uPAR) Biomarker Activity (AID 2283030); conditions: primary human endothelial cells (HUVEC); actives raise or lower the signal
# How it was run: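 uPAR level read by ELISA on HUVEC cultures (BioMAP 4H) 24 h post-dosing, analyzed for gain or loss relative to DMSO. Parallel SRB staining assessed overt cytotoxicity.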
# [17] = read-out: Vascular endothelial growth factor receptor 2 (Homo sapiens) (UniProt P35968); assay: BSK_4H_VEGFRII: BioMAP Diversity Plus: 4H Assay for Vascular endothelial growth factor receptor 2 (VEGFR2) Biomarker Activity (AID 2283031); conditions: primary human endothelial cells (HUVEC); actives raise or lower the signal;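 as to AC50: cell-surface VEGFR2 protein level quantified by ELISA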
# How it was run: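 Measured by ELISA after 24 h of compound treatment: VEGFR2 on primary human umbilical vein endothelial cells, fitted in both directions relative to DMSO. Parallel cultures received SRB staining (560 nm) for overt cytotoxicity.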
# [18] = read-out: Human Leukocyte Antigen - DR isotype (HLADR), HLA-DRA (gene 3122); assay: BSK_BE3C_HLADR: BioMAP Diversity Plus: BE3C Assay for Human Leukocyte Antigen - DR isotype (HLADR) Biomarker Activity (AID 2283032); conditions: primary human bronchial epithelial cells; actives raise or lower the signal
# How it was run: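 Human primary bronchial epithelial cells (BE3C system) exposed to compound for 24 hours; cell-surface HLA-DR measured by ELISA, fitted bidirectionally relative to DMSO. Total protein by SRB in parallel cultures tracked cytotoxicity.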
# [19] = target: human Retinoid X Receptor beta (RXRb), RXRB (gene 6257) (UniProt P28702); assay: ATG_RXRb_TRANS: Attagene TRANS-FACTORIAL HepG2 Assay for human Retinoid X Receptor beta (RXRb) (AID 2283013; active = hit-call score of the fitted dose curve at least 0.9, where 1 is the maximum)
# How it was run: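 HepG2 cells were transiently transfected with multiplexed GAL4-UAS reporters and a chimeric RXRb-Gal4 construct, then exposed for 24 h. Reporter mRNA was quantified by RT-PCR, FAM labeling, HpaI digestion and capillary electrophoresis; gain of signal was scored against DMSO.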
# Chain of human Vitamin D Receptor (VDR), VDR (gene 7421) (P11473 whole entry, looked up, the tested form may be a part): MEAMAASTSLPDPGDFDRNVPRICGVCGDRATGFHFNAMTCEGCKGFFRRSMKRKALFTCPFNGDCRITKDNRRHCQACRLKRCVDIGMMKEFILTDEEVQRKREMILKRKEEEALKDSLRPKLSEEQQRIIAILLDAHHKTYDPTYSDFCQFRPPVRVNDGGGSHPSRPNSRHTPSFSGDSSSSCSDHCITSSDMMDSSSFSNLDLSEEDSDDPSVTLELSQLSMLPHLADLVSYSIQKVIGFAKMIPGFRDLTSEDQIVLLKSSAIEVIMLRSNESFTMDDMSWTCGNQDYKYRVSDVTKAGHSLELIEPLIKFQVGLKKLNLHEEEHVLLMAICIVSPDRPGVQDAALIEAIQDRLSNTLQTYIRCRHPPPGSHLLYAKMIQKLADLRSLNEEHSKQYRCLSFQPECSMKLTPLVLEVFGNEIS
# Chain of Retinoic acid receptor RXR-alpha (Homo sapiens) (P19793 whole entry, looked up, the tested form may be a part): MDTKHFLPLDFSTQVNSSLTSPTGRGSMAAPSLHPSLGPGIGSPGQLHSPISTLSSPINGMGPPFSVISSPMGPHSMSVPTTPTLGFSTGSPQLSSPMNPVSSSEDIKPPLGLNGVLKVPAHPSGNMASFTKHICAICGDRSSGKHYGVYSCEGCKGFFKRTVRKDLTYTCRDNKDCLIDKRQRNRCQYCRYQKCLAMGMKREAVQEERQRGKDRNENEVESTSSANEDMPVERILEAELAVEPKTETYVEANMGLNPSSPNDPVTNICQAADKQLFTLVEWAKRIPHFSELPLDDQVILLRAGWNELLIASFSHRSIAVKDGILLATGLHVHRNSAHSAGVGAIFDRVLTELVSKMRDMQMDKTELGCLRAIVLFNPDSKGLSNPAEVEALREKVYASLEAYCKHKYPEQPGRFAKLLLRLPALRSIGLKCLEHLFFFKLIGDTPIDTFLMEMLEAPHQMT
# Chain of human Thyroid Receptor alpha (THRa1), THRA (gene 7067) (P10827 whole entry, looked up, the tested form may be a part): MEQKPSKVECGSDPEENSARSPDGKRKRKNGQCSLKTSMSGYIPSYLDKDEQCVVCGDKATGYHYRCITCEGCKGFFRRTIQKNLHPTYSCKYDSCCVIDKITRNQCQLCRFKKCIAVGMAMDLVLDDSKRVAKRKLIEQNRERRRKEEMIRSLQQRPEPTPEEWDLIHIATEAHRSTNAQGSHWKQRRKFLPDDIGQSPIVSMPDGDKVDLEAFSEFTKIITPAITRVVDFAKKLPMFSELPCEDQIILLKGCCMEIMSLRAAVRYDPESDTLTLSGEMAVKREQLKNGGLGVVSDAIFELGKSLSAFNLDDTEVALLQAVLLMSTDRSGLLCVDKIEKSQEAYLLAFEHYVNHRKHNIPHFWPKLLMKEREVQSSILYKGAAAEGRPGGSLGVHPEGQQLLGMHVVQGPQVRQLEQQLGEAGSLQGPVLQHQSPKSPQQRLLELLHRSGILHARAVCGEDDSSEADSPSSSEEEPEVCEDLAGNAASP
# Chain of human Retinoid X Receptor beta (RXRb), RXRB (gene 6257) (P28702 whole entry, looked up, the tested form may be a part): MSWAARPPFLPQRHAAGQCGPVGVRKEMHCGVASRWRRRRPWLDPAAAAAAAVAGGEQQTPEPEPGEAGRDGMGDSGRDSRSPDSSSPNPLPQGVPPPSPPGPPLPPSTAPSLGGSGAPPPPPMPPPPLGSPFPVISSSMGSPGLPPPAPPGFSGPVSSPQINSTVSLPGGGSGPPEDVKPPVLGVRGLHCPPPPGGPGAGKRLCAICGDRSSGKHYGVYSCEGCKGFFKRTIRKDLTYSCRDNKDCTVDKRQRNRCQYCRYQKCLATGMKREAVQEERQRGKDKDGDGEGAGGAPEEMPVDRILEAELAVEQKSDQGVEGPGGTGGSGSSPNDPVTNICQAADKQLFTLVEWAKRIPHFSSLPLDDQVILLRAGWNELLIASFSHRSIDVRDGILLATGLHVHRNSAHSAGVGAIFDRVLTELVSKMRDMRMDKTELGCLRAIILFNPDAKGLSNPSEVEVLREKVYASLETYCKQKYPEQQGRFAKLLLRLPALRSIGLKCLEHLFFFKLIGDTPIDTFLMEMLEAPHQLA
# Chain of E-selectin (Homo sapiens) (P16581 whole entry, looked up): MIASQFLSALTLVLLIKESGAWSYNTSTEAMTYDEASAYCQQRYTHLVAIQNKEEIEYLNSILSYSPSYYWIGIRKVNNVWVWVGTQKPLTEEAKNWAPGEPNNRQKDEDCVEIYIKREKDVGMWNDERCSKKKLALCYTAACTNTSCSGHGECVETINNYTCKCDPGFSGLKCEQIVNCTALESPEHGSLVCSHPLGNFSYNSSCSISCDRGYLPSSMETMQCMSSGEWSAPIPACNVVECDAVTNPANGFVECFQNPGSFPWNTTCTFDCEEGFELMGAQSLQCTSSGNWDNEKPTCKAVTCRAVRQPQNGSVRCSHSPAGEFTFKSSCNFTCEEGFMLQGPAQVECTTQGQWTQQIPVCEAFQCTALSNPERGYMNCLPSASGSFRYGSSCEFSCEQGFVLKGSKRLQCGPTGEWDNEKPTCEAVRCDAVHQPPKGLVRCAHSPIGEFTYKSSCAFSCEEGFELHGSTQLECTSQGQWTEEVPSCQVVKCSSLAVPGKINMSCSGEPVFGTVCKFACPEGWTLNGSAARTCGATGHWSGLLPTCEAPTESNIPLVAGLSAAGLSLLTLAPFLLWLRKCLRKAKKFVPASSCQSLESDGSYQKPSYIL
smiles,measurement,setting,value
c1ccc(-c2ccccn2)nc1,outcome,[1],inactive
same,outcome,[2],inactive
same,outcome,[3],inactive
same,outcome,[4],inactive
same,outcome,[5],inactive
same,AC50,[6],20 µM (active)
same,outcome,[7],inactive
same,outcome,[8],inactive
same,outcome,[9],inactive
same,outcome,[10],inactive
same,outcome,[11],inactive
same,outcome,[12],inactive
same,outcome,[13],inactive
same,outcome,[14],inactive
same,outcome,[15],inactive
same,outcome,[16],inactive
same,outcome,[17],inactive
same,outcome,[18],inactive
CC(=O)Nc1ccc2c(c1)Cc1cc(NC(C)=O)ccc1-2,outcome,[19],inactive
same,outcome,[2],inactive
same,outcome,[10],inactive
CN(C)CCCN(C)C,outcome,[1],inactive
same,outcome,[2],inactive
same,outcome,[10],inactive
O=c1c2ccccc2oc2ccccc12,outcome,[1],inactive
same,outcome,[2],inactive
same,outcome,[3],inactive
same,AC50,[4],0.173 µM (active)
same,outcome,[5],inactive
same,outcome,[6],inactive
same,outcome,[7],inactive
same,outcome,[8],inactive
same,outcome,[9],inactive
same,outcome,[11],inactive
same,AC50,[12],0.139 µM (active)
same,outcome,[13],inactive
same,outcome,[14],inactive
same,outcome,[15],inactive
same,outcome,[16],inactive
same,outcome,[17],inactive
same,outcome,[18],inactive
C=C1C2CCC(C2)C1(C)C (configuration not stated),outcome,[19],inactive
same,outcome,[2],inactive
CCc1nccnc1C,outcome,[1],inactive
same,outcome,[2],inactive
same,outcome,[10],inactive
CCOC(=O)NNc1nncc2ccccc12,outcome,[1],inactive
same,outcome,[2],inactive
same,outcome,[10],inactive
CC(C)CC(O)Cc1ccccc1 (configuration not stated),outcome,[19],inactive
same,outcome,[2],inactive
same,outcome,[10],inactive
Nc1ncn([C@@H]2O[C@H](CO)[C@@H](O)[C@H]2O)c(=O)n1,outcome,[1],inactive
same,outcome,[2],inactive
same,outcome,[10],inactive
CC(C)=CCCC(C)C=O (configuration not stated),outcome,[19],inactive
same,outcome,[2],inactive
same,outcome,[10],inactive
CCO[Si](CCCN=C=O)(OCC)OCC,outcome,[1],inactive
same,outcome,[2],inactive
same,outcome,[3],inactive
same,outcome,[4],inactive
same,outcome,[5],inactive
same,outcome,[6],inactive
same,outcome,[7],inactive
same,outcome,[8],inactive
same,outcome,[9],inactive
same,outcome,[10],inactive
same,outcome,[11],inactive
same,outcome,[12],inactive
same,outcome,[13],inactive
same,outcome,[14],inactive
same,outcome,[15],inactive
same,outcome,[16],inactive
same,outcome,[17],inactive
same,outcome,[18],inactive
CCCCCC/C=C/C=O,outcome,[19],inactive
CCOC(=O)CC,outcome,[1],inactive
same,outcome,[2],inactive
same,outcome,[10],inactive
CC(C)(c1cc(Br)c(OCCO)c(Br)c1)c1cc(Br)c(OCCO)c(Br)c1,AC50,[1],81 µM (active)
same,outcome,[2],inactive
same,AC50,[3],16.2 µM (active)
same,outcome,[4],inactive
same,AC50,[5],11.7 µM (active)
same,AC50,[6],5.24 µM (active)
same,AC50,[7],18.6 µM (active)
same,AC50,[8],16.2 µM (active)
same,AC50,[9],27.6 µM (active)
same,outcome,[10],inactive
same,AC50,[11],19.3 µM (active)
same,AC50,[12],0.911 µM (active)
same,AC50,[14],8.19 µM (active)
same,AC50,[15],16.2 µM (active)
same,AC50,[16],11.7 µM (active)
same,AC50,[17],9.45 µM (active)
same,outcome,[18],inactive
